Compound activity: PubChem BioAssay, National Center for Advancing Translational Sciences (NCATS)
Marburg entry = qHTS for Inhibitors of binding or entry into cells for Marburg Virus; actives 6.5% (n = 18,000); Marburg virus pseudotype entry/binding inhibition, cell-based; Potency, µM (titrated, usually from 49.2 µM), inactives show at the highest dose activity change, negative = inhibition, actives largely listed as inhibitors; AID 720532, 2013
Lassa entry = qHTS for Inhibitors of binding or entry into cells for Lassa Virus. Lassa virus pseudotyped entry inhibition, cell-based qHTS. AID 720533, 2013. actives 4.1% (n = 18,000). Potency, µM (top dose mostly 49.2 µM), inactives show top-dose activity change, negative = inhibition, most hits filed as inhibitors
The depositor's hits bear a star; ? = inconclusive; . = not tested or not shown; ! = not active in a repeat; [ ] = remark or other dose. Rows were chosen to be rich in hits. Some 7.1% of all compounds tested hit in one or more screens of this group. Calls follow the shape of the full dose curve; tested in HEK293 cells. % is scaled to controls: 0 for no effect and ±100 for the full control effect; potency is read from the fitted curve at half-maximal effect.

SMILES	Marburg entry	Lassa entry
O=C(C[C@H]1C(=O)N(c2ccccc2)C[C@@H]1c1ccccc1)Nc1ccccc1	-14%	25%
COCOc1ccc(Br)cc1C(=O)C=Cc1ccc2c(c1)OCO2	6%[8.59 µM]	-45%[8.59 µM]
C[C@@H]([C@H](O)c1ccccc1)N(C)C	33%	4%
N=C(N)N1Cc2ccccc2C(O)C1 (configuration not stated)	13%	0%
O=C[C@H](O)[C@@H](O)[C@H](O[C@H]1O[C@H](CO)[C@@H](O[C@H]2O[C@H](CO)[C@@H](O)[C@H](O)[C@H]2O)[C@H](O)[C@H]1O)[C@H](O)CO	-9%	-10%
C[C@H]1CCC[C@H](O)CCCCCc2cc(O)cc(O)c2C(=O)O1	14%	-26%
CCOC(=O)[C@@]1([C@@H](NC(=O)OC)c2cccc(C)c2)CCCC1=O	26%[8.59 µM]	9%[8.59 µM]
COc1cc(C(CCN2CCOCC2)c2c(OC)cc(OC)c3c(-c4ccccc4)cc(=O)oc23)cc(OC)c1OC (configuration not stated)	10µM*	4.5µM*
O=c1n(CCCN2CCN(c3cccc(Cl)c3)CC2)nc2ccccn12	10%	0%
CCCCCCCc1cc2ccccc2c2c(C(=O)OC)c(-c3ccccc3)c(C(=O)OC)n12	?	-1%[8.59 µM]
CC(=O)O[C@@H]1[C@@H](O)C2OC3C=C(C)C(=O)[C@@H](O)[C@]3(CO)C1(C)C21CO1 (some centres not stated)	0.35µM*	0.56µM*
O=S1(=O)CCSCCN1Cc1ccccc1Br	19%	23%
Cc1cc2c(c(=O)o1)[C@H]1O[C@](CCCCN3C(=O)c4ccccc4C3=O)(Cc3cc(C#N)ccc31)O2	39%[8.59 µM]	9%[8.59 µM]
CO[C@H]1C=CO[C@@]2(C)Oc3c(C)c(O)c4c(O)c(c(/C=N/N5CCN(C6CCCC6)CC5)c(O)c4c3C2=O)NC(=O)/C(C)=C\C=C[C@H](C)[C@H](O)[C@@H](C)[C@@H](O)[C@@H](C)[C@H](OC(C)=O)[C@@H]1C	-18%	?
CCCCCCCCCc1ccc(OCCOCCO)cc1	?	11µM*
CC(=O)[C@]12C[C@@H]3CCCN(C(=O)N[C@@H]1c1ccccc1)[C@@H]32	0%[8.59 µM]	-7%[8.59 µM]
Cc1cnc(-n2ncc(C(=O)N(C)CCc3ccccn3)c2-c2cccs2)nc1-c1ccc(F)cc1	-42%	-29%
COC(=O)C1=C(C)N(Cc2ccccc2)C(=O)NC1c1cccc(F)c1 (configuration not stated)	3%[8.59 µM]	9%[8.59 µM]
COC(=O)C1=C(C)NC(C)=C(C(=O)O[C@@H]2CCCN(Cc3ccccc3)C2)[C@@H]1c1cccc([N+](=O)[O-])c1	14µM*	?
COC(=O)[C@@H]1CC23C(=NC(c4ccc([N+](=O)[O-])cc4)=C(C(F)(F)F)[C@@H]2N(C)c2ccccc23)N1C(C)=O (some centres not stated)	8%[8.59 µM]	-22%[8.59 µM]
CCC(=O)O[C@]1(c2ccccc2)CCN(C)C[C@H]1C	7%	-4%
CC(C)CON=C1C[C@@H](O)[C@@H](O)[C@@H]2[C@H]3C(=O)N(C4CCCCC4)C(=O)[C@@H]3CC[C@@H]12	-20%[8.59 µM]	.
C[C@@H]1OC(OC2CC[C@@]3(C)C(CC[C@@]4(C)C3CC=C3C5CC(C)(C)CC[C@]5(C(=O)OC5OCC(O)[C@@H](O)[C@@H]5OC5O[C@@H](C)[C@H](O[C@H]6OC(CO)C(O)C(O)C6O)C(O)C5O)C(O)C[C@@]34C)C2(C)C)C(O)C(O)[C@H]1OC1OCC(O)C(O)[C@H]1O (some centres not stated)	?	11µM*
CCCCc1oc2ccccc2c1C(=O)c1cc(I)c(OCCN(CC)CC)c(I)c1	20µM*	.
CCN1C(=NCCCOC(C)C)N[C@@H](CCc2ccccc2)[C@H](C(=O)OC)[C@H]1C	3%[8.59 µM]	20%[8.59 µM]
SMILES	Marburg entry	Lassa entry
COc1ccc(-c2ccncc2)cc1C(N)=O	?	-14%
CC(=O)N[C@@H](CC(=O)N[C@@H](CCC(=O)O)C(=O)O)C(=O)O	3%	5%
CN(Cc1ccco1)Cc1cc(-c2ccnc3cc(Cl)ccc23)ccc1O	-14%	-14%
CCC(=O)N[C@@H]1c2ccccc2C2(CCN(Cc3[nH]c4c(Cl)cccc4c3C)CC2)[C@H]1OC	11µM*	25µM*
COc1cccc(CO[C@H]2C=C[C@@H](c3ccccc3)O[C@H]2CN=[N+]=[N-])c1	-17%[8.59 µM]	25%[8.59 µM]
CCCSc1cc(OC)c(CCN)cc1OC	22µM*	?
C=CCN1CC[C@]23CCCC[C@H]2[C@H]1Cc1ccc(O)cc13	28µM*	?
Cc1ccc(O)c([C@H](CCN(C(C)C)C(C)C)c2ccccc2)c1	10µM*	?
Cc1cc2c(c(=O)o1)[C@H]1O[C@](c3ccsc3)(Cc3ccccc31)O2	10%[8.59 µM]	1%[8.59 µM]
CCCCC/C=C\C/C=C\C/C=C\C/C=C\CCCC(=O)NCc1ccc(O)c(OC)c1	?	7.9µM*
CCC1CN2CCC1CC2[C@@H](Oc1cc2ccccc2c2ccccc12)c1ccnc2ccc(O)cc12 (some centres not stated)	42%[8.59 µM]	0%[8.59 µM]
CS(=O)(=O)CCNCc1coc(-c2ccc3ncnc(Nc4ccc(OCc5ccccc5)cc4)c3c2)c1	?	-69%
O=C(O)CCc1nc2ccccc2[nH]1	-4%	-11%
COC(=O)C1=C(C)N(Cc2ccco2)C(=O)NC1c1ccco1 (configuration not stated)	0%[8.59 µM]	-26%[8.59 µM]
CN(C)CC[C@@H](c1ccccc1)c1ccccn1	-2%[17.8 µM]	-13%[17.8 µM]
COc1cc(C/C=C/c2ccccc2)c(OC)cc1O	4%	-9%
COC(=O)N[C@@H](C=Cc1ccccc1)C(C(=O)OC)=C(C)NCc1ccccc1	-22%[8.59 µM]	-12%[8.59 µM]
COc1ccc(O)c(CN2CCC3(CC2)c2ccccc2[C@@H](NC(=O)c2cccc(F)c2)[C@@H]3OC)c1	?	-28%
COc1ccc(CNC(=O)/C=C\c2ccc3[nH]cc(CCN(C)C)c3c2)cc1	22µM*	-23%
c1ccc2c(N3CCNCC3)nc(-c3ccc4c(c3)OCO4)nc2c1	10µM*	-9%
